# Source: PubChem BioAssay (Tox21)
# “And” between values parts separate entries of the source, which are not always exact repeats. Identical values can stand only once. Records with an inconclusive call do not appear. Where a structure was tested more than once in an assay, its records may differ in their call. The source made the active and inactive calls. Calls follow the shape of the full dose curve.
# Experiment: qHTS assay to identify small molecule antagonists of the sonic hedgehog signaling (Shh) pathway (AID 1259369); also: nearly all actives have a fitted effect of over 45% in size
# Settings: NIH/3T3 Gli1-Luc reporter, Shh antagonist, luminescence 24 h; series mostly up to 42.5 µM; activity change, negative = inhibition: at the top concentration
# Description: U.S. Tox21 Program National Center for Advancing Translational Sciences [NCATS] NIH Chemical Genomics Center [NCGC] U.S. Environmental Protection Agency [EPA] National Institutes of Environmental Health Sciences [NIEHS] National Toxicology Program [NTP] U.S. Food and Drug Administration [FDA] Tox21 Assay Overview: The sonic hedgehog (Shh) pathway is essential for normal embryonic development. Dysregulation of the Shh pathway can cause severe developmental defects in organs. Therefore chemicals that interfere with the pathway are potential developmental toxicants. A cell line designated 3T3Gli1-Luc (DMB/OARSA/CFSAN/FDA, Laurel, MD), a NIH/3T3 derived clone containing stably integrated Gli1-Luc reporter is used to detect chemical interference of the Shh pathway, by changes in the expression of the firefly Luc gene under the control of the Gli1 transcriptional response element. This cell line was used to screen Tox21 libraries for identifying and prioritizing the potential developmental toxicants that interfere Shh pathway. Conditioned medium-stimulated mode was used to screen for chemicals inhibiting Shh signaling.
# Tox21 Assay Protocol Summary: 3T3 Gli1-Luc cells were dispensed at 2,000 per well in 5uL of culture medium into white solid bottom 1536-well plates (Greiner Bio-One, Monroe, NC) using a Multidrop Combi (Thermo Scientific, Waltham, MA) dispenser. The assay plates were incubated at 37 C and 5% CO2 for 4hr, and then 23nL of compounds dissolved in DMSO and positive control were transferred using a Pintool station (Wako, San Diego, CA). The compound transfer was followed by the addition of 1ul conditioned medium or assay buffer using two separate tips of Flying Reagent Dispenser (FRD, Aurora Discovery, San Diego, CA). The assay plates were incubated at 37C and 5% CO2 for 24hr. For luciferase read, 4uL of Amplite Luciferase reporter gene assay reagent (AAT Bioquest, Inc. Sunnyvale, CA) was added to each well of the assay plates using FRD and incubated at room temperature for 30min. The luminescence signal was measured using a ViewLux plate reader (Perkin Elmer, Shelton, CT).
# % is scaled to controls: 0 for no effect and ±100 for the full control effect; potency is read from the fitted curve at half-maximal effect.
SMILES,"activity change, negative = inhibition",Potency
O=C(O)COc1nn(Cc2ccccc2)c2ccccc12,4.02% (inactive),–
CC/C=C\CCOC(C)=O,2.72% [at 92.4 µM] (inactive),–
CCCCCSCCCCC,-10% [at 92.4 µM] (inactive),–
OC(CCN1CCCCC1)(c1ccccc1)C1CC2C=CC1C2 (stereo not given),–,16.8 µM (active)
CN(C)CCCNCCCN(C)C,23.5% [at 92.4 µM] (inactive),–
CN(C)CCCN1c2ccccc2CCc2ccc(Cl)cc21,–,15.4 µM (active) and 11.9 µM (active)
O=C1CCCC(=O)C1,5.43% [at 92.4 µM] (inactive),–
CCCCNC(=O)NCCCC,0.317% [at 92.4 µM] (inactive),–
O=c1n(CCO)c(=O)n(CCO)c(=O)n1CCO,–,inactive and 27.3 µM (active)
CCC=O,13.7% [at 92.4 µM] (inactive),–
C[N+](C)(C)CC(O)CC(=O)[O-] (stereo not given),2.71% (inactive),–
N=C(N)c1ccccc1,0% [at 92.4 µM] (inactive),–
CC(C)c1cc2c(cc1S(=O)(=O)O)[C@@]1(C)CCC[C@@](C)(C(=O)O)[C@@H]1CC2,24.4% (inactive),–
CC(=O)OCC(CCn1cnc2cnc(N)nc21)COC(C)=O,2.56% (inactive),–
Cc1c(O)cccc1O,–,14 µM (active)
COC(=O)CCSCCC(=O)OC,17.4% [at 92.4 µM] (inactive),–
NS(=O)(=O)c1ccccc1Cl,0.945% [at 92.4 µM] (inactive),–
CN1CCC(=C2c3ccccc3CC(=O)c3sccc32)CC1,0.654% (inactive),–
N=C(N)c1ccc2cc(OC(=O)c3ccc(N=C(N)N)cc3)ccc2c1,7.85% (inactive),–
O=C1CCCN1C1CCCCC1,4.89% [at 92.4 µM] (inactive),–

SMILES,"activity change, negative = inhibition",Potency
CC(=O)c1ccccc1O,0% [at 92.4 µM] (inactive),–
COC(=O)NN,9.17% [at 92.4 µM] (inactive),–
CCn1ccnc1CC1COc2ccccc2O1 (stereo not given),12.7% (inactive),–
CCOC(=O)CCC(C)=O,14.5% [at 92.4 µM] (inactive),–
CCCCOCCOCCOCc1cc2c(cc1CCC)OCO2,–,1.39 µM (active) and 2.66 µM (active)
C=CCCCCCCCCC=O,-7.14% [at 92.4 µM] (inactive),–
COC(=O)c1c(Cl)c(Cl)c(C(=O)OC)c(Cl)c1Cl,-16.3% [at 92.4 µM] (inactive),–
CC(C)CNCC(C)C,17.9% [at 92.4 µM] (inactive),–
N#Cc1ccc(C2CCCc3cncn32)cc1 (stereo not given),9.11% (inactive),–
Cn1c(N)c(N=O)c(=O)n(C)c1=O,11.4% [at 92.4 µM] (inactive),–
O=C(O)CCCl,12.2% [at 92.4 µM] (inactive),–
c1ccc(CC2=NCCN2)cc1,17.5% (inactive),–
C[C@](N)(Cc1ccc(O)cc1)C(=O)O,37.1% [at 8.39 µM] (inactive),–
CC(C[N+](C)(C)C)OC(N)=O (stereo not given),30.1% (inactive),–
NC(=O)COCCN1CCN(C(c2ccccc2)c2ccc(Cl)cc2)CC1 (stereo not given),-1.31% (inactive),–
CCCCCCCCCCCCN(CCCCCCCCCCCC)CCCCCCCCCCCC,0% [at 92.4 µM] (inactive),–
C[C@H](NC(CCc1ccccc1)C(=O)O)C(=O)N1CCC[C@H]1C(=O)O (stereo not given in full),21.3% (inactive),–
COC(=O)CC(C)=O,6.79% [at 92.4 µM] (inactive),–
CCCN(CCC)CCc1cccc2c1CC(=O)N2,10.4% (inactive),–
CCN1CCC[C@H]1CNC(=O)c1c(O)c(Cl)cc(Cl)c1OC,23.6% (inactive),–
